From PubChem
Sampled rows, rich in hits. Any-hit rate of the full collection: about 13%.
FMDV inh: High Throughput Screening for Foot and Mouth Disease Virus Antivirals; FMDV antiviral cell-based qHTS; Potency, µM (highest dose often 57.9 µM), for inactives: top-dose activity change, negative = inhibition, usual class: inhibitors; 410,000 compounds, 1.2% hits; AID 1159524, 2015; calls by dose curve; tested in HEK293T cells; also: read-out not given here; potency is read from the fitted curve at half-maximal effect; % is scaled to controls: 0 for no effect and ±100 for the full control effect; nearly all actives have a fitted effect of over 45% in size
CHX counter: Cycloheximide Counterscreen for Small Molecule Inhibitors of Shiga Toxin; 300,000 compounds, 12% hits; cell reporter, cycloheximide protein synthesis inhibition counterscreen; AID 2314, 2010; max response, %; in the data active = max response mostly above about 13%, no sharp cut-off; inactive = mostly below about 14%; also: read at 38.3 µM for the half of the compounds with a filed dose; 0% is about no effect
Marburg entry inh: qHTS for inhibitors of binding or entry into cells for Marburg Virus; Marburg virus pseudotyped entry inhibition, cell reporter; Potency, µM (doses to about 37.8 µM), for the others: at the top dose activity change, negative = inhibition, usual class: inhibitors; 300,000 compounds, 1.8% hits; calls by dose curve; tested in HEK293 cells; also: potency is read from the fitted curve at half-maximal effect; % is scaled to controls: 0 for no effect and ±100 for the full control effect
Shiga toxin inh: A qHTS for Small Molecule Inhibitors of Shiga Toxin; inhibition, % at 38.7 µM; Vero cells, Shiga toxin protein synthesis inhibition reporter; 290,000 compounds, 9.2% hits; in the data active = inhibition mostly above about 28%, no sharp cut-off; inactive = mostly below about 43%; also: 0% is about no effect
HCV inh: qHTS Assay for Inhibitors of Hepatitis C Virus (HCV) | AID 651820, 2012 | 340,000 compounds, 3.4% hits | Potency, µM (series often up to 41.8 µM), for inactives: at the top dose activity change, negative = inhibition, hits mostly inhibitors | Huh7.5.1 HCVcc-Cre infection, luciferase reporter, 44 h; active = well fitted inhibition curve with a large enough effect; inconclusive = small, poorly fitted or top-dose-only effect, or another doubt; inactive = no such curve, though single readings can be large or run the other way; also: potency is read from the fitted curve at half-maximal effect; % is scaled to controls: 0 for no effect and ±100 for the full control effect
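Luciferase read-out (15 sec integration) after a 15 min room-temperature substrate step quantifies HCVcc-Cre infection. Cells, 1,000 per well, had compound added 4 h post-plating, then virus at ~0.5 moi, and were cultured 44 h.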
LASV entry inh: qHTS for Inhibitors of binding or entry into cells for Lassa Virus; 300,000 compounds, 1.2% hits; AID 540256, 2011; Potency, µM (highest dose often 37.9 µM), inactives show at the top dose activity change, negative = inhibition, usual class: inhibitors; Lassa virus pseudotype entry inhibition, cell reporter; calls by dose curve; tested in HEK293 cells; also: potency is read from the fitted curve at half-maximal effect; % is scaled to controls: 0 for no effect and ±100 for the full control effect; nearly all actives have a fitted effect of over 50% in size
The depositor's hits bear a star; [ ] = dose if it differs, or a comment.

Results for CCOC(=O)c1c(NC(=O)C(C)Sc2cn(CCNC(=O)c3ccc(OCC)cc3)c3ccccc23)sc2c1CCC2 (centres undefined) ?
FMDV inh: -20%; Marburg entry inh: -4%[46.1 µM]; LASV entry inh: -1%[46.1 µM]

How did CC(=O)NC(=O)c1ccc(-c2ccc(Cl)cc2)o1 do in these assays?
FMDV inh: 19%; CHX counter: 25*; Marburg entry inh: inconclusive; Shiga toxin inh: 17*; HCV inh: -4%; LASV entry inh: inconclusive

What do the screens show for `CN1CCC/C1=C1/C(=O)N(c2ccccc2)N=C1NC(=O)Nc1cccc(Cl)c1`?
FMDV inh: -9%; CHX counter: -2; Marburg entry inh: 4%; Shiga toxin inh: 31; HCV inh: 0%; LASV entry inh: -5%

What do the screens show for `Cc1ccc(S(=O)(=O)N2CCOCC2)cc1NC(=O)COC(=O)CNC(=O)c1ccc(Oc2ccccc2)cc1`?
FMDV inh: -16%; CHX counter: 7; Marburg entry inh: -1%; Shiga toxin inh: -5; HCV inh: 7%; LASV entry inh: 15%

What do the screens show for `COc1nc(Nc2ccc(O)cc2)nc(OC(C(F)(F)F)C(F)(F)F)n1`?
FMDV inh: inconclusive; CHX counter: -3; Marburg entry inh: 9%; Shiga toxin inh: -9; HCV inh: inconclusive; LASV entry inh: inconclusive

Results for CCc1ccc(OCC(=O)NCC(c2ccc(Cl)cc2)N2CCOCC2)cc1 (centres undefined) ?
FMDV inh: inconclusive; Marburg entry inh: -19%[46.1 µM]; LASV entry inh: 11%[46.1 µM]

What do the screens show for `COc1cccc(NC(=O)c2ccc(CN3CCc4ccccc4C3)cc2)c1`?
FMDV inh: -22%; CHX counter: 12; Shiga toxin inh: 43; HCV inh: 1µM*

Results for Cc1nc(-c2ccc(S(=O)(=O)N3CCCCCC3)cc2)cs1 ?
FMDV inh: -12%; CHX counter: 21*; Marburg entry inh: 12%; Shiga toxin inh: 100*; HCV inh: -5%; LASV entry inh: 8%

Results for CN(C)c1ccc(-c2nnc(-c3ccccc3F)o2)cc1 ?
FMDV inh: 4%; CHX counter: 28*; Shiga toxin inh: 59*; HCV inh: inconclusive

What do the screens show for `CC(C)n1cnc2cc(NCc3ccccc3O)ccc21`?
FMDV inh: 39%; CHX counter: 52*; Marburg entry inh: 1%[46.1 µM]; Shiga toxin inh: 86*; HCV inh: 7%; LASV entry inh: 9%

How did CC(=O)c1cn(Cc2ccccc2C#N)c2ccccc12 do in these assays?
FMDV inh: inconclusive; CHX counter: 6; Marburg entry inh: inconclusive; Shiga toxin inh: 24; HCV inh: 2.5µM*; LASV entry inh: 3.5µM*

What do the screens show for `COc1ccc(C(=O)Nc2cccc(C(=O)N3CCCCC3)c2)cc1`?
FMDV inh: 1%; CHX counter: 13; Marburg entry inh: 27%; Shiga toxin inh: 33; LASV entry inh: -3%

Results for O=C(NN=C1CCCC1)c1sc2ccccc2c1Cl ?
FMDV inh: 33%; CHX counter: 38*; Marburg entry inh: inconclusive; Shiga toxin inh: 43*; HCV inh: 19%; LASV entry inh: inconclusive

Results for Cc1ccc(S(=O)(=O)NCc2nc(-c3cccc(C)c3)no2)cc1 ?
FMDV inh: 7%; Marburg entry inh: 9%[46.1 µM]; LASV entry inh: 8%[46.1 µM]

Results for O=S(=O)(Nc1nc2ccccc2nc1Cl)c1ccc(Cl)cc1 ?
FMDV inh: -14%; CHX counter: -2; Marburg entry inh: -11%; Shiga toxin inh: 20; HCV inh: 1%; LASV entry inh: -19%

What do the screens show for `CN(C(=S)NC(=O)c1ccc(F)cc1)C1CCCCC1`?
FMDV inh: 21%; CHX counter: 19*; Shiga toxin inh: 29; HCV inh: 7%

How did CC(=O)n1cc(/C=N/NC(=O)c2ccccc2O)c2ccccc21 do in these assays?
FMDV inh: 16%; CHX counter: 26*; Shiga toxin inh: 66*; HCV inh: -5%

What do the screens show for `CCN(CC(=O)NCc1ccc(Cl)cc1)C(=O)c1ccc(S(=O)(=O)NCc2ccco2)cc1`?
FMDV inh: -14%; CHX counter: 59*; Marburg entry inh: -13%; Shiga toxin inh: 67*; HCV inh: -13%; LASV entry inh: 2%

How did CCCCNC(=O)Nc1nnc(-c2ccc(Cl)cc2)o1 do in these assays?
FMDV inh: -1%; CHX counter: -1; Marburg entry inh: -3%; Shiga toxin inh: 7; HCV inh: 32%; LASV entry inh: 25%

How did Cc1cc(SCC(=O)c2ccc(Cl)cc2)nc(=O)[nH]1 do in these assays?
FMDV inh: -3%; CHX counter: 43*; Shiga toxin inh: 52*; HCV inh: 1%

How did COc1ccc(Br)cc1CN1CCN(C(=O)Cc2ccccc2)CC1 do in these assays?
FMDV inh: 0%; CHX counter: 7; Marburg entry inh: 0%; Shiga toxin inh: -19; HCV inh: -2%; LASV entry inh: 4%

How did CCCCc1nc2cc(C(=O)N3CCNC(=O)C3)ccc2o1 do in these assays?
FMDV inh: 2%; CHX counter: 14*; Shiga toxin inh: 1; HCV inh: 15%

Results for COc1ccc(C(=O)c2ccc(OC)c(N)c2)cc1N ?
FMDV inh: 8%; CHX counter: 50*; Marburg entry inh: -13%; Shiga toxin inh: 122*; HCV inh: 16%; LASV entry inh: 14%

How did COC(=O)c1cc(COC(=O)c2ccc(OC)c(S(=O)(=O)N3CCCC3)c2)oc1C do in these assays?
FMDV inh: -7%; CHX counter: 7; Marburg entry inh: inconclusive; Shiga toxin inh: -4; HCV inh: 16µM*; LASV entry inh: 3%

What do the screens show for `CC[C@@H]1[C@H]2CCCC(=O)N3CC[C@@H](C[C@@H]1OC(=O)NCc1ccccc1)[C@@H]23`?
FMDV inh: -11%; CHX counter: -2; Shiga toxin inh: -10; HCV inh: 0%

What do the screens show for `CSc1cc(CS(=O)(=O)c2ccccc2)nc(-c2ccccc2)n1`?
FMDV inh: -6%; CHX counter: -2; Marburg entry inh: -5%[46.1 µM]; Shiga toxin inh: -1; HCV inh: -24%; LASV entry inh: 8%[46.1 µM]

Results for O=C(Cc1ccccc1F)Nc1cccc2cccnc12 ?
FMDV inh: 26%; CHX counter: 24*; Marburg entry inh: 7%; Shiga toxin inh: 29*; HCV inh: -1%; LASV entry inh: inconclusive

How did O=c1[nH]n2cc(-n3cc([N+](=O)[O-])cn3)cnc2c1Br do in these assays?
FMDV inh: -14%; CHX counter: -1; Marburg entry inh: -23%; Shiga toxin inh: -8; HCV inh: 11%; LASV entry inh: 2%

How did Cc1c(C(=O)Nc2ccccc2[N+](=O)[O-])csc1-c1ccccc1 do in these assays?
FMDV inh: -6%; CHX counter: 34*; Marburg entry inh: inconclusive; Shiga toxin inh: 97*; HCV inh: inconclusive; LASV entry inh: inconclusive

What do the screens show for `Fc1cccc(/C=N/Nc2nccnc2Cl)c1`?
FMDV inh: 75%; CHX counter: 48*; Shiga toxin inh: 98*; HCV inh: 10%
